Test results taken from the supplement of paper PMC3334620.
Whole data set: some 33,000 sequences, median “E-score (-0.5 to 0.5)” near -0.011, cut for the highest 2% near 0.28. The full list was thinned out, with the highest values kept by preference.

These sequences were tested against T1, Gcr1 (UniProt P07261) (assay: PBM E-score (8-mer binding enrichment) (E-score (-0.5 to 0.5)); higher = stronger / more preferred TF binding). Details: protein concentration: 100 nM; construct: GST-full length.
T1 sequence: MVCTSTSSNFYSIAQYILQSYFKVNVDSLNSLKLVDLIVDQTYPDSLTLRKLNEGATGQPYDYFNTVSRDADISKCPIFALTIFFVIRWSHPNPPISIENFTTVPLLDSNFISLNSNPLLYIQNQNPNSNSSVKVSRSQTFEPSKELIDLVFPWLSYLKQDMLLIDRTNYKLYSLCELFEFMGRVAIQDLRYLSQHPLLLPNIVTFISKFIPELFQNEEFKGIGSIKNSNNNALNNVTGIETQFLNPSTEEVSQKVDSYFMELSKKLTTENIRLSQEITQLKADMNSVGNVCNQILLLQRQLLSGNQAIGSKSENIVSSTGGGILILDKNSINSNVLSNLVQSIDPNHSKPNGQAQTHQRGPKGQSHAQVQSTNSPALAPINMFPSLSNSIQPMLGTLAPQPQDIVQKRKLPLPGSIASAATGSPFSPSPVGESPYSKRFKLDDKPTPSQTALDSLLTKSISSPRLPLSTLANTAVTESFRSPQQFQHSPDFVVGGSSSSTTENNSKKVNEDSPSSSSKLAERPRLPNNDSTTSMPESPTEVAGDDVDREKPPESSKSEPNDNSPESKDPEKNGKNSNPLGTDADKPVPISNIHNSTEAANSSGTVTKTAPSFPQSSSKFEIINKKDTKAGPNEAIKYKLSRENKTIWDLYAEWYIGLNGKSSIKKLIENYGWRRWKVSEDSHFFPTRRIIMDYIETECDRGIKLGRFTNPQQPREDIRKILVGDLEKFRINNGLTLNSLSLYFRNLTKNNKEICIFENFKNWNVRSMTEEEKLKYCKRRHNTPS
Method: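 Universal 'all 10-mer' protein binding microarrays (Agilent AMADID 015681) probed with GST-tagged S. cerevisiae TFs (full-length or DBD) made by in vitro transcription/translation (PURExpress), about 100-200 nM. Bound TF was detected with fluorescent anti-GST. Each ungapped 8-mer (which stands for itself and its reverse complement) is scored by the PBM enrichment score (E-score), a modified Wilcoxon-Mann-Whitney statistic from -0.5 to +0.5, computed with the Universal PBM Analysis Suite. Scale: above 0.35 generally sequence-specific binding.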

Row | Sequence | PBM E-score
1 | TATGAAAA | 0.131
2 | CAACCAAC | -0.102
3 | GAGCTAGC | -0.122
4 | GAGCATCC | 0.398
5 | GCGGAAGC | 0.314
6 | GCCTGTGA | 0.0496
7 | ATCCCTTA | -0.00764
8 | GGATATCC | -0.206
9 | ATCCGGAT | 0.286
10 | ATTAGACC | -0.13
11 | TCCCCAAA | 0.226
12 | CCCGGATC | 0.256
13 | AAAATAGG | 0.335
14 | GCCAGGTA | 0.0834
15 | GCCAGCGA | -0.0966
16 | ATAAGAAC | 0.269
17 | ATATTTAA | 0.111
18 | AGAATGTG | -0.221
19 | AACAGGAA | 0.334
20 | CGCGTCCC | 0.0398
21 | CAAGCAGC | 0.324
22 | ACATATCA | 0.129
23 | AGACGGAA | -0.0525
24 | AAGTTGCG | 0.211

Row | Sequence | PBM E-score
25 | AATCTCGC | -0.0134
26 | AATAGTGC | -0.175
27 | AATTTGGA | 0.263
28 | CGGAATAA | -0.168
29 | CAGGACGA | -0.145
30 | ACGGCATC | 0.2
31 | GAGCACAC | -0.271
32 | GAGCATCA | -0.0695
33 | CGTTCCCC | -0.0544
34 | GATCCCAC | 0.235
35 | GGCGCCCA | 0.398
36 | GGGACCCC | 0.00587
37 | CTACGAAG | 0.0785
38 | AATCCAGA | 0.259
39 | AAGCACCA | 0.0436
40 | AAACCAGA | 0.0613
41 | GGCGCCAC | 0.253
42 | GTTCTAAA | 0.0776
43 | CCTTCCAA | -0.0431
44 | CTGCTTCC | 0.177
45 | GATATTGC | 0.00295
46 | CCGGCAGA | 0.0729
47 | ATGGCGTC | 0.319
48 | TCGGTGAA | -0.0389

Row | Sequence | PBM E-score
49 | GCAATCGC | -0.113
50 | AATGCTAC | -0.0602
51 | GAAGCCAA | 0.29
52 | ATAGGGTC | -0.162
53 | CACTTCCC | 0.0585
54 | ATACTGGA | 0.373
55 | AGATGCTG | 0.282
56 | TAAGTGGA | 0.287
57 | ACGACGCC | 0.217
58 | ACAAAGCT | 0.0432
59 | ACAAGACC | -0.0386
60 | CAGTACCA | 0.0486
61 | CAGCTCGC | -0.117
62 | ACTCTTCA | -0.15
63 | AGATCCAA | 0.186
64 | CGTACCGC | -0.162
65 | CGAACCAA | -0.0751
66 | CCCACGAG | -0.0381
67 | TTAACCAA | -0.0373
68 | ATCCGCTC | 0.0142
69 | GCACCCAA | 0.303
70 | CGCAGCCC | 0.324
71 | CAACCGGA | 0.206
72 | AAGAAATT | 0.0237

Row | Sequence | PBM E-score
73 | CCATCCGA | -0.0665
74 | ACCAACCA | 0.0293
75 | CGAGCCAC | -0.116
76 | GCACCTGA | 0.0656
77 | CCGGCAGG | -0.253
78 | GGTTGCCA | 0.377
79 | AAGTGGCA | 0.238
80 | AAGGAACC | 0.285
81 | GCCATCCA | 0.086
82 | CGTCTCCA | 0.284
83 | AGCTTACG | 0.0302
84 | GAGTTTCA | -0.0957
85 | ATAGTGGA | 0.376
86 | GTGTATAA | -0.0442
87 | CGCATCGC | -0.0699
88 | CCGGCATA | 0.0787
89 | ACCTGCCT | -0.218
90 | CGTATGAC | 0.0685
91 | AGATAACA | -0.0519
92 | GATGCGGC | 0.299
93 | CCACTAGG | 0.287
94 | CCGCCCTA | -0.0561
95 | AGGGCACC | 0.13
